The text below walks through data of PubChem BioAssay.

Experiment [1] is described as follows: liver-stage malaria parasite growth inhibition, primary screen, cell-based, HepG2, luciferase luminescence, HepG2 viability (AID 624349; in the data active = parasite load remaining mostly below about 12%, no sharp cut-off; inactive = mostly above about 10%;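 also: 100% = mean of DMSO negative control wells on the same plate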). As to conditions: P. berghei liver stage in HepG2, luciferase luminescence, concentration not given here; parasite load remaining: stronger effect = lower value; viability: measured here: HepG2 viability without parasites.
Experiment [2] is described as follows: differential killing of epithelial or mesenchymal cells, primary screen, imaging, PC-3E GFP, TEM4-18 mCherry, co-culture (AID 1345086;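 active = compounds killing one labelled cell type while sparing the other, by normalised counts and ratio limits, not self-fluorescent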;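 as to all read-outs here: cells exposed to compound for 72 h before imaging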;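 as to red/green cell ratio (normalised): normalised mesenchymal count divided by normalised epithelial count so high means epithelial killing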). The following applies: imaging cell counts, at 1 µM; for red/green cell ratio (normalised): actives lie on both sides, counts scaled to control wells, 1 = unselective.
The nature of experiment [3]: sensitizers of A549 cells to miR-34 induction, primary screen, imaging, A549 dox-inducible miR-34, nuclei and caspase counts (AID 1347080). As to conditions: A549 miR-34 inducible, Hoechst nuclei count, 48 h.
For experiment [4], the target named is NAD(+) hydrolase SARM1 (Homo sapiens) (UniProt Q6SZW1). As to the kind of experiment: SARM1 TIR NADase inhibitors, cell lysate, NAD-Glo luminescence (AID 1508614;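 active = compound whose remaining NAD level is above about 45 nM, limit read from the data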;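 also: higher remaining NAD means stronger inhibition of SARM1 NADase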). As to conditions: SAM-TIR HEK293T lysate NADase, at 1 µM, stronger effect = higher value.
Experiment [5] addresses Mitogen-activated protein kinase 7 (Homo sapiens) (UniProt Q13164). As to the kind of experiment: ERK5 transactivation activators in reporter cells, primary screen, cell-based, HTS (AID 1508626;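 active = luciferase signal above three times the same-plate solvent-only control wells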;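 also: luciferase driven by Gal4-ERK5 fusion binding five Gal4 sites before minimal TATA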). As to conditions: HeLa Gal4-ERK5 transactivation, 18 h, at 5 µM, stronger effect = higher value.
Experiment [6] is described as follows: viability rescue of complex I mutant cybrids, primary screen, cell-based, galactose medium, ATP luminescence (AID 1645843;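 active = z-score of at least 1.8 in each of two replicates, scored against plate mean and spread of sample wells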;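 also: positive z means more ATP and so rescue of galactose-driven cybrid death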). As to conditions: complex I mutant cybrid cells, 72 h, stronger effect = higher value.
Where [7] appears, read: measured here: epithelial PC-3E GFP cell survival.
Setting [8] is: measured here: mesenchymal TEM4-18 mCherry cell survival.
[9] abbreviates: stronger effect = lower value, cell number ratio, induced over uninduced.
Setting [10] is: measured here: relative caspase fold change +Dox/-Dox.
[11] abbreviates: measured here: total cells with miR-34 induction, stronger effect = lower value.
Where [12] appears, read: measured here: total cells without miR-34 induction.

Values joined by “and” are separate entries in the source; they are usually repeats but may differ in a detail not shown here. Equal values may be shown once. Active and inactive are the calls of the source.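 The calls were made as follows, unless noted: active = compounds whose cell count with miR-34 switched on is under 0.7 times the count with it off; inactive = the rest.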

Mitogen-activated protein kinase 7 (Homo sapiens), sequence (Q13164 whole entry, looked up, the tested form may be a part): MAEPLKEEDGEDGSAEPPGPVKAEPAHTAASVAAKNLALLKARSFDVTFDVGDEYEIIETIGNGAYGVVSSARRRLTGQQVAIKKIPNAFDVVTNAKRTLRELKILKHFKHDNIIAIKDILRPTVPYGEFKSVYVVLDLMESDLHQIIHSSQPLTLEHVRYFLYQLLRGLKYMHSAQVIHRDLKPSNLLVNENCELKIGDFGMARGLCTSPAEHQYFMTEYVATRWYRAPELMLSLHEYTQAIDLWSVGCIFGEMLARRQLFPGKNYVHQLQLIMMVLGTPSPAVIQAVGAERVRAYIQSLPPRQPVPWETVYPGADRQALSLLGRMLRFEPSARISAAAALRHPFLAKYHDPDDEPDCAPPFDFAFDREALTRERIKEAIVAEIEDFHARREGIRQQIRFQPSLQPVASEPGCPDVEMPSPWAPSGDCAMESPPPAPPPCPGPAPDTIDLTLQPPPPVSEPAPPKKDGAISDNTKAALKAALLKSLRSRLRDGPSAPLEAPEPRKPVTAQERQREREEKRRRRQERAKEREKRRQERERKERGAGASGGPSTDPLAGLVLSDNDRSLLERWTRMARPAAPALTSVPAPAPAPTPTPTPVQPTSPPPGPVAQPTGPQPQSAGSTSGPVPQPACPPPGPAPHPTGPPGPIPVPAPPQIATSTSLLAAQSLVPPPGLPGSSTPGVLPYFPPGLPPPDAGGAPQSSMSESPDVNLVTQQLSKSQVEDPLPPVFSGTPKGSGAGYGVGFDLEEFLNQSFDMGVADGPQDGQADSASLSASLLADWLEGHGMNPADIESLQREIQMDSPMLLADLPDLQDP
NAD(+) hydrolase SARM1 (Homo sapiens), sequence (Q6SZW1 whole entry, looked up, the tested form may be a part): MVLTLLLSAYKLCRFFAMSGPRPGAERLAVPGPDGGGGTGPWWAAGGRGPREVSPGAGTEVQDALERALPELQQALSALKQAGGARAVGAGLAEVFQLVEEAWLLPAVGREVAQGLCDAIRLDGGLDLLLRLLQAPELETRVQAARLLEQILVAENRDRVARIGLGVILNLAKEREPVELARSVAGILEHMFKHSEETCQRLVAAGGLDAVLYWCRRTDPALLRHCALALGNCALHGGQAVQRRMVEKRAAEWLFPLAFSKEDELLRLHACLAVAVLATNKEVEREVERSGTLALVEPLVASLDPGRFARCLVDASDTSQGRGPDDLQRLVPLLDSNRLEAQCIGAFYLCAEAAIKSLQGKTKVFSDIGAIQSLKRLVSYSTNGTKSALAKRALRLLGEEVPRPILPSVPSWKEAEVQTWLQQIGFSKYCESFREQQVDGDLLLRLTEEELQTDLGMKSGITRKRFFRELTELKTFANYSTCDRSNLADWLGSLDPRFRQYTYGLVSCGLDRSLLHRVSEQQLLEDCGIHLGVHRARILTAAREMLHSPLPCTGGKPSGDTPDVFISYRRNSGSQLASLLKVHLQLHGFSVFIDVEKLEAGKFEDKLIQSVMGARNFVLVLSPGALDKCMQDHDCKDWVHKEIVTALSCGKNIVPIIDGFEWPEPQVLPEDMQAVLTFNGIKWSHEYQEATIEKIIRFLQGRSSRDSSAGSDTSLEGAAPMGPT

As to `OC[C@H]1O[C@H](O[C@]2(CCl)O[C@H](CCl)[C@@H](O)[C@@H]2O)[C@H](O)[C@@H](O)[C@H]1Cl`, the parasite load remaining in experiment [1] is 60.8% (inactive). The viability in experiment [1] is 98.6%. Moreover, the red/green cell ratio (normalised) in experiment [2] is 0.96 (inactive). The normalised cell number in experiment [2] (setting [7]) was found to be 1.1; in experiment [2] (setting [8]), 1.05. The fold change is 0.909 (inactive) in experiment [3] (setting [9]) and 4.93 in experiment [3] (setting [10]). The cell count in experiment [3] (setting [11]) amounted to 12300; in experiment [3] (setting [12]), 13500. Further, the remaining NAD in experiment [4] was 10 nM (inactive). Moreover, the luciferase signal in experiment [5] was 68 AU (inactive).

Consider `Nc1ccc(S(=O)(=O)[O-])cc1.Nc1ccc(S(=O)(=O)[O-])cc1.[Zn+2]`, for which the parasite load remaining in experiment [1] was 34.7% (inactive). In addition, the viability in experiment [1] came to 93.6%. For the same compound, the red/green cell ratio (normalised) in experiment [2] was 0.95 (inactive). Besides, the normalised cell number in experiment [2] (setting [7]) was 1.26; in experiment [2] (setting [8]) it was 1.2. For the same compound, the fold change in experiment [3] (setting [9]) was 0.91 (inactive); in experiment [3] (setting [10]), 2.98. In addition, the cell count in experiment [3] (setting [11]) is 11500; in experiment [3] (setting [12]), 12600. For the same compound, the luciferase signal in experiment [5] was 56 AU (inactive).

As for `O=C1C2CC3CC1CC(O)(C3)C2`, the red/green cell ratio (normalised) in experiment [2] was 0.85 (inactive). Also, the results for the normalised cell number in experiment [2] (setting [7]) and in experiment [2] (setting [8]) were 1.16 and 0.99, respectively. The fold change in experiment [3] (setting [9]) is 0.951 (inactive); in experiment [3] (setting [10]) it was 0.928. The cell count in experiment [3] (setting [11]) came out at 9100; in experiment [3] (setting [12]), 9570. Besides, in experiment [4], the remaining NAD was 10 nM (inactive).

With `Cc1nccnc1N1CCCCC1`, the red/green cell ratio (normalised) in experiment [2] is 1.12 (inactive). Moreover, the figures for the normalised cell number in experiment [2] (setting [7]) and in experiment [2] (setting [8]) were 0.93 and 1.04, respectively. Also, the fold change in experiment [3] (setting [9]) is 0.964 (inactive); in experiment [3] (setting [10]), 0.767. The cell count came out at 9440 in experiment [3] (setting [11]) and 9790 in experiment [3] (setting [12]). In experiment [4], the remaining NAD was 10 nM (inactive).

In the case of `C[C@@H]1O[C@@H](OC[C@H]2OC(Oc3c(-c4ccc(O)c(O)c4)oc4cc(O)cc(O)c4c3=O)[C@H](O)[C@@H](O)[C@@H]2O)[C@H](O)[C@H](O)[C@H]1O` (stereo partly drawn), in experiment [1], the parasite load remaining is 80% (inactive). Also, the viability in experiment [1] was 104%. Besides, in experiment [2], the red/green cell ratio (normalised) was 1.05 (inactive). Further, the normalised cell number in experiment [2] (setting [7]) came out at 0.95; in experiment [2] (setting [8]), 0.99. For the same compound, the fold change in experiment [3] (setting [9]) was 0.911 (inactive); in experiment [3] (setting [10]), 2.84. The cell count in experiment [3] (setting [11]) worked out at 11500; in experiment [3] (setting [12]) it was 12600. Besides, in experiment [5], the luciferase signal is 56 AU (inactive).

As for `COc1ccc(C[C@H](N)C(=O)N[C@@H]2[C@@H](CO)OC(n3cnc4c(N(C)C)ncnc43)[C@@H]2O)cc1` (stereo partly drawn), the parasite load remaining in experiment [1] is 54.7% (inactive) and 3.3% (inactive). In experiment [1], the viability is 40.9% and 70.7%. The red/green cell ratio (normalised) in experiment [2] was 1 (inactive). Besides, the normalised cell number in experiment [2] (setting [7]) and in experiment [2] (setting [8]) was 0.94 throughout. The fold change is 1.05 (inactive) in experiment [3] (setting [9]) and 1.45 in experiment [3] (setting [10]). Also, the results for the cell count in experiment [3] (setting [11]) and in experiment [3] (setting [12]) were 385 and 366, respectively.

As for `CCOC(=O)Nc1nc2ccccc2[nH]1`, the parasite load remaining in experiment [1] was 62.9% (inactive). Also, the viability in experiment [1] turned out to be 103%. Moreover, the red/green cell ratio (normalised) in experiment [2] was 1.08 (inactive). Moreover, the normalised cell number was found to be 0.9 in experiment [2] (setting [7]) and 0.97 in experiment [2] (setting [8]). Further, the fold change in experiment [3] (setting [9]) is 0.84 (inactive); in experiment [3] (setting [10]), 2.72. In addition, the cell count in experiment [3] (setting [11]) amounted to 8540; in experiment [3] (setting [12]) it was 10200. The remaining NAD in experiment [4] was 10 nM (inactive). Besides, the luciferase signal in experiment [5] is 88 AU (inactive).

For the compound `CC(=O)C1C(=O)C=C(C)OC1=O` (stereo not drawn), the red/green cell ratio (normalised) in experiment [2] is 1.08 (inactive). In addition, the values for the normalised cell number in experiment [2] (setting [7]) and in experiment [2] (setting [8]) were 0.99 and 1.07, respectively. Besides, the fold change is 0.96 (inactive) in experiment [3] (setting [9]) and 0.723 in experiment [3] (setting [10]). For the same compound, the cell count in experiment [3] (setting [11]) came to 9120; in experiment [3] (setting [12]) it was 9500. For the same compound, the remaining NAD in experiment [4] is 10 nM (inactive).

Take `C#C[C@]1(O)CCC2C3CCc4cc(O)ccc4C3CC[C@@]21C` (stereo partly drawn): in experiment [1], the parasite load remaining is 88.3% (inactive) and 66.4% (inactive). Moreover, the viability in experiment [1] was 76.2% and 99.2%. Moreover, the red/green cell ratio (normalised) in experiment [2] is 0.98 (inactive). The normalised cell number was found to be 1.1 in experiment [2] (setting [7]) and 1.07 in experiment [2] (setting [8]). Further, the fold change in experiment [3] (setting [9]) is 1.12 (inactive) and 1.01 (inactive); in experiment [3] (setting [10]) it was 1.15 and 1.03. The cell count in experiment [3] (setting [11]) was 5370 and 6100; in experiment [3] (setting [12]), 4780 and 6050. The z-score in experiment [6] was -0.545 (inactive).

Take `CC(=O)Oc1c(C)cccc1C(=O)O`: the red/green cell ratio (normalised) in experiment [2] was 0.87 (inactive). Besides, the normalised cell number in experiment [2] (setting [7]) amounted to 1.16; in experiment [2] (setting [8]) it was 1. Further, the fold change was 0.895 (inactive) in experiment [3] (setting [9]) and 0.783 in experiment [3] (setting [10]). The cell count came out at 8780 in experiment [3] (setting [11]) and 9810 in experiment [3] (setting [12]). Besides, the remaining NAD in experiment [4] is 10 nM (inactive). For the same compound, the luciferase signal in experiment [5] was 56 AU (inactive).

For the compound `CC1(C)O[C@@H]2CC3C4C[C@H](F)C5=CC(=O)C=CC5(C)C4C(O)CC3(C)[C@]2(C(=O)CO)O1` (stereo partly drawn), the parasite load remaining in experiment [1] was 131% (inactive) and 75.5% (inactive). Besides, the viability in experiment [1] is 60.7% and 91.7%. For the same compound, the red/green cell ratio (normalised) in experiment [2] was 1.23 (inactive). Also, the normalised cell number was determined as 1.12 in experiment [2] (setting [7]) and 1.38 in experiment [2] (setting [8]). The fold change in experiment [3] (setting [9]) is 0.878 (inactive); in experiment [3] (setting [10]), 1.79. Further, the cell count amounted to 7120 in experiment [3] (setting [11]) and 8110 in experiment [3] (setting [12]).

On to `Cc1c(C)c2c(c(C)c1O)CCC(C)(CCCC(C)CCCC(C)CCCC(C)C)O2` (stereo not drawn), for which the parasite load remaining in experiment [1] is 67.5% (inactive). The viability in experiment [1] came out at 90.7%. The red/green cell ratio (normalised) in experiment [2] was 1.01 (inactive). In addition, the normalised cell number in experiment [2] (setting [7]) is 0.82; in experiment [2] (setting [8]) it was 0.83. In addition, the results for the fold change in experiment [3] (setting [9]) and in experiment [3] (setting [10]) were 0.899 (inactive) and 1.09, respectively. Also, the cell count in experiment [3] (setting [11]) was found to be 10700; in experiment [3] (setting [12]) it was 11900. Moreover, in experiment [5], the luciferase signal is 44 AU (inactive).

For orientation: viability means a read-out of living cells in per cent, often relative to untreated cells.
